Compounds without any hit were thinned out: in the full panel of roughly 79,000, 15% have a hit. A number with no mark means an inactive call. Active and inactive are the calls of the source. No stated cut-off is given here; in the data, active means growth inhibition above about 70%; inactive means the rest.

Assay [1] in a line: NCI Yeast Anticancer Drug Screen. Data for the rad50 strain (AID 155).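 Further: 0% = growth of vehicle-only cultures of the same strain.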 The conditions noted are these: S. cerevisiae rad50 strain growth inhibition; at 50.0 µM; hits give high values. The method in brief:
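DNA repair mutant yeast, compound exposure, growth read-out; inhibition is taken relative to vehicle.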

Assay [2] can be described thus: NCI Yeast Anticancer Drug Screen. Data for the mec2-1 strain (AID 157). The conditions noted are these: S. cerevisiae mec2-1 strain, at 50.0 µM, hits give high values. The method in brief:
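Compounds were applied to mec2-1 yeast cells. Their growth was then compared with that of vehicle-treated cultures to give growth inhibition.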

Assay [3] in a line: NCI Yeast Anticancer Drug Screen. Data for the cln2 rad14 strain (AID 165).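 Further: 0% = growth equal to vehicle treated cultures.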 The conditions noted are these: S. cerevisiae cln2 rad14 strain, at 50.0 µM, hits give high values. The method, boiled down:
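Strain: cln2 rad14 yeast, altered in cell cycle control and DNA damage repair. Read-out: growth inhibition vs vehicle.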

Assay [4] can be described thus: NCI Yeast Anticancer Drug Screen. Data for the bub3 strain (AID 167). The conditions noted are these: S. cerevisiae bub3 mutant strain, at 50.0 µM, hits give high values. The method, boiled down:
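In this screen, a yeast mutant lacking normal mitotic checkpoint function is challenged with compound. Relative growth versus vehicle gives the inhibition value.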

Assay [5] is described as follows: NCI Yeast Anticancer Drug Screen. Data for the mlh1 rad18 strain (AID 175). The conditions noted are these: S. cerevisiae mlh1 rad18 strain growth inhibition; at 50.0 µM; hits give high values. The method, boiled down:
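A repair-deficient yeast strain is exposed to test compound, and growth is scored relative to vehicle-treated controls.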

Assay [6] in a line: NCI Yeast Anticancer Drug Screen. Data for the sgs1 mgt1 strain (AID 161).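 Further: 0% = growth of cultures given vehicle only.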 The conditions noted are these: S. cerevisiae sgs1 mgt1 strain, at 50.0 µM, hits give high values. The method in brief: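 Yeast cells carrying a defined DNA-repair defect were exposed to test compounds. Growth inhibition was measured relative to vehicle-treated controls.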

Consider `Oc1ccc2c(c1)OCC1(O)Cc3cc(O)c(O)cc3C21` (centres undefined), for which the growth inhibition in assay [1] is 3.9%; in assay [2], -2.4%; in assay [3], 3.6%; in assay [4], 9.75%; in assay [5], -3.8%.
On to `Nc1ccc(C(=O)c2ccc(N)c(Br)c2)cc1Br`, for which the growth inhibition was 15% in assay [1]; -0.85% in assay [2]; -77.9% in assay [3]; 43.3% in assay [4]; 4.05% in assay [5].
Turning to `CCCCCCCCCCCCCC(=O)Oc1ccc[nH]c1=O`, the growth inhibition in assay [1] was -12.2%; in assay [2], -19.6%; in assay [6] it was -15.9%; in assay [4] it was 0.65%; in assay [5] it was 0.7%.
Turning to `CN(C)C(=O)Oc1cccc([N+](C)(C)C)c1`, the growth inhibition in assay [1] is -1.5%; in assay [2], -8.2%; in assay [3], -60.9%; in assay [4], 0.2%; in assay [5], -5.35%.
Taken in the same sequence, the figures for `C#CCSc1nnnn1-c1ccc(Br)c(C)c1` were 14.8%, 1.3%, 22.3%, 32.6% and 7.1%.
As to `CC(C)(C)n1nc(C2CC2)c(Br)c1NC(=O)c1ccccc1F`, the growth inhibition is -6.6% in assay [1]; -12.2% in assay [2]; 8.7% in assay [6]; 5.55% in assay [4]; 10.9% in assay [5].
Take `O=C(NCO)c1ccccc1`: the growth inhibition in assay [1] was 36.2%; in assay [2], 1.95%; in assay [3] it was 7.75%; in assay [4], 13.9%; in assay [5], 27.9%.
Taken in the same sequence, the figures for `Cc1cc(N)ccc1-c1ccc(N)cc1C` were -3%, -6.45%, -39%, -23.1% and 37.8%.
Regarding `O=C1c2ccccc2C(=O)c2c1ccc(C(=O)O)c2[N+](=O)[O-]`, the growth inhibition was 29.4% in assay [1]; 16.6% in assay [2]; 31.8% in assay [3]; 19.7% in assay [4]; 28% in assay [5].
Consider `O=C(c1ccc(Cl)cc1)c1ccccc1Cl`, for which the growth inhibition is 37.9% in assay [1]; -8.3% in assay [2]; -41.1% in assay [3]; 25% in assay [4]; 19% in assay [5].
With `O=c1[nH]cc(Cl)cc1O`, the growth inhibition in assay [1] is -0.15%; in assay [2], -3.3%; in assay [3] it was -40.9%; in assay [4], 13.2%; in assay [5], 4.9%.
Taken in the same sequence, the figures for `CC1SC(N)=NC1=O` (centres undefined) were 12.8%, -6.7%, -2.15%, -7.5% and 2.55%.
As to `COc1cc(C(N)=O)cc(OC)c1OC`, the growth inhibition in assay [1] was 2.9%; in assay [2], -9.5%; in assay [3] it was 4.9%; in assay [4], 4.95%; in assay [5], -2.65%.
The corresponding values for `COc1cccc(O)c1O` are 3.45%, 9.4%, 16.9%, 9.95% and 19.4%.
In the case of `O=C(Nc1ccccc1)OCCc1ccccc1`, the growth inhibition in assay [1] is 45.3%; in assay [2], 37.8%; in assay [3], 42.9%; in assay [4], 37.6%; in assay [5], 34.2%.
The corresponding values for `Nc1ncnc2[nH]ncc12` are -0.9%, 25.5%, -2.6%, 4.7% and 14.1%.
The corresponding values for `COC(=O)c1cc(-c2ccc(Cl)c(Cl)c2)[nH]c(=O)c1C#N` are -16.9%, -18.9%, 21.7%, -21.9% and 18.6%.
The corresponding values for `Brc1cnc2ccccc2c1` are 12.8%, 9.05%, -7.65%, -2.55% and 22.2%.
Take `CC1(O)OC(COc2ccc(Cl)cc2)COC1O` (centres undefined): the growth inhibition was 0.55% in assay [1]; -8.65% in assay [2]; 4.7% in assay [6]; -9.7% in assay [4]; 18.9% in assay [5].
Turning to `O=C1C=C(O)C(=O)C=C1O`, the growth inhibition in assay [1] was 4.45%; in assay [2], -10.2%; in assay [3], 0.4%; in assay [4] it was -2.35%; in assay [5] it was 28.5%.
The corresponding values for `Cc1ccc(CCCC(=O)O)c(C)c1` are 6.5%, -0.25%, 1.45%, 28.9% and 45.6%.
For the compound `O/N=C/c1ccc(O)cc1O`, the growth inhibition in assay [1] is -11.9%; in assay [2] it was -5.45%; in assay [6], -32.1%; in assay [4] it was 17.9%; in assay [5], -33.4%.
As to `NCC(=O)CCC(=O)O`, the growth inhibition in assay [1] is 6.3%; in assay [2] it was -3.7%; in assay [3], -4.95%; in assay [4], -0.85%; in assay [5], -1.4%.
Taken in the same sequence, the figures for `O=C(O)COCC(=O)O` were 34.1%, -15.2%, -53.2%, 5.85% and 4.75%.
The corresponding values for `CC(C)OC(=O)c1cc(NC(=S)OC(C)C)ccc1Cl` are 3.95%, 10.2%, 15.3%, 32.5% and 85.1% (active).
On to `COC(=O)c1ccc(C(C)C)cc1`, for which the growth inhibition was 2.95% in assay [1]; -1.35% in assay [6]; 16.1% in assay [3]; 0.3% in assay [4]; 4.05% in assay [5].
For `CN(C)CCN(Cc1ccccc1)c1ccccc1`, the growth inhibition is -16.1% in assay [1]; -13.6% in assay [6]; -10.7% in assay [3]; -20.8% in assay [4]; -12% in assay [5].
In the case of `O=c1c2ccccc2c(Br)c(Br)c2ccccc12`, the growth inhibition in assay [1] is 11.4%; in assay [6], 15.6%; in assay [3], 3.3%; in assay [4] it was 9.15%; in assay [5], 27.4%.
With `N#Cc1ccc(OC(=O)Nc2ccc(Cl)c(Cl)c2)cc1`, the growth inhibition was -7.65% in assay [1]; 20.9% in assay [6]; 8.35% in assay [3]; 9.95% in assay [4]; 5.8% in assay [5].
In the case of `C/C(=N/NC(N)=O)c1ccco1`, the growth inhibition is 1.1% in assay [1]; -3.55% in assay [6]; -2% in assay [3]; 1.95% in assay [4]; -3.55% in assay [5].
For `CCCCC(O)c1ccccc1` (centres undefined), the growth inhibition was -16.6% in assay [1], -24.7% in assay [6], -21.8% in assay [3] and -12.9% in assay [4].
